Measured values as given in the supplement of paper PMC11732987, “Enantioselective OTUD7B fragment discovery through chemoproteomics screening and high-throughput optimisation” (Communications Chemistry, 2025).
A number with no mark means an inactive call.

Legend:
Test in all cases: log2 ratio of Biotin-Ahx-Ub-VS probe labelling (fragment/DMSO); higher = less target engagement (more negative = stronger competition), active = hit call of the paper (q ≤ 0.05, log2 ratio ≤ -1)
Conditions in all cases: compound concentration: 200 uM; treatment time: 3 h
[1] = target: T1, USP19 (UniProt O94966)
T1 sequence (whole entry): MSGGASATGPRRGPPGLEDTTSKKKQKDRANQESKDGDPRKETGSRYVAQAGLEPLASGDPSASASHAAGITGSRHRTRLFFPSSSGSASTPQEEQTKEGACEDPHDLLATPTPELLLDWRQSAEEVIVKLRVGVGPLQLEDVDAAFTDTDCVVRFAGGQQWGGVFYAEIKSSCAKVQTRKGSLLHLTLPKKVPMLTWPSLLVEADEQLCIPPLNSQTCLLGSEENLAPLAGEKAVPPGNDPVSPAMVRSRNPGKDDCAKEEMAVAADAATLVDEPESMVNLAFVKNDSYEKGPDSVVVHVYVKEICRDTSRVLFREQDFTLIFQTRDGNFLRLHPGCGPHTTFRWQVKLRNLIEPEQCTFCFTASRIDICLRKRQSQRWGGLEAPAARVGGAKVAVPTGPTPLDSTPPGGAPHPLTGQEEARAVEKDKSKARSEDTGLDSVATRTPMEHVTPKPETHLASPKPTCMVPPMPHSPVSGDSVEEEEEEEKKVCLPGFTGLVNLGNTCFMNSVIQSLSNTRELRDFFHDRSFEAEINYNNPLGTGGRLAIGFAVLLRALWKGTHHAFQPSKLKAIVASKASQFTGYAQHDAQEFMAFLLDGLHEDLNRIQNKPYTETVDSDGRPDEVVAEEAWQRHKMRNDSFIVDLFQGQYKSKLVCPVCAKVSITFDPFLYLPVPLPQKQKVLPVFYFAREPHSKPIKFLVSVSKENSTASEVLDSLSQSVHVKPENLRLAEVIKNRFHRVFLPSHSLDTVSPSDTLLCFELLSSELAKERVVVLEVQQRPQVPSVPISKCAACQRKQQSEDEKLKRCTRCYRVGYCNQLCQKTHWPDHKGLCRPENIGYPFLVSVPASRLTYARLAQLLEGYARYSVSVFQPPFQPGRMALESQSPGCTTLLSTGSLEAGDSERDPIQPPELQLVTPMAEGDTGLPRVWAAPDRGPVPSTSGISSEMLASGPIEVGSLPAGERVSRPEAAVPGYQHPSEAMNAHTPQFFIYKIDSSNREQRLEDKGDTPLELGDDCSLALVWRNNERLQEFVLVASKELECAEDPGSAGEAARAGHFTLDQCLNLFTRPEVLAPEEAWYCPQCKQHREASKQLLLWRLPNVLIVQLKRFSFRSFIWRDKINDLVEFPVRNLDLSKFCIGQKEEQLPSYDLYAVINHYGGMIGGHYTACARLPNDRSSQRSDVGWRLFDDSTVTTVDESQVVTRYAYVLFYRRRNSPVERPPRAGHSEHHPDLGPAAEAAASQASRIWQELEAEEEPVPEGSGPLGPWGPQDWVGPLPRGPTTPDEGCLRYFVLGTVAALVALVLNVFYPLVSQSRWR
Method in brief: (§1)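 Average log2 ratios of fragment over vehicle were obtained by unpaired t-test from global-median-normalised Spectronaut label-free quantities. Proteins with ≥2 unique peptides were included. HEK293T lysate (495 µg per sample) was treated in triplicate with fragment at 200 µM or vehicle for 3 h, then with Biotin-Ahx-Ub-VS at 0.5 µM final for 1 h, and labelled DUBs were NeutrAvidin-enriched and run by diaPASEF LC-MS/MS.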

[2] = target: T2, USP22 (UniProt Q9UPT9)
T2 sequence (whole entry): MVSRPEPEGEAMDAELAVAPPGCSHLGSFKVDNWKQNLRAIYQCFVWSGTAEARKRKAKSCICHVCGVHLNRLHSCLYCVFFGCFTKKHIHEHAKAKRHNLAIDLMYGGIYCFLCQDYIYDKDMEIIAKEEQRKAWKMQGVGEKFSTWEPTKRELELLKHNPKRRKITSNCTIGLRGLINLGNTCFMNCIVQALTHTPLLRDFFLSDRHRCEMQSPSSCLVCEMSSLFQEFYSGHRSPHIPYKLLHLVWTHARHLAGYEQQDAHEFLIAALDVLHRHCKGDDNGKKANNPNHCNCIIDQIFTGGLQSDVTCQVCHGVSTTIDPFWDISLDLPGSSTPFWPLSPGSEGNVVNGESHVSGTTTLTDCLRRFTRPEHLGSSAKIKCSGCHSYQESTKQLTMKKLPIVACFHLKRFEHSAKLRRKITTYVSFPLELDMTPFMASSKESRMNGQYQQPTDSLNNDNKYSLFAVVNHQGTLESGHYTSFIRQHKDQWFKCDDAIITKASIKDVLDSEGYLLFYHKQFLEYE
Method in brief: as §1

[3] = target: USP24 (UniProt Q9UPU5)
Method in brief: as §1

[4] = target: T3, USP25 (UniProt Q9UHP3)
T3 sequence (whole entry): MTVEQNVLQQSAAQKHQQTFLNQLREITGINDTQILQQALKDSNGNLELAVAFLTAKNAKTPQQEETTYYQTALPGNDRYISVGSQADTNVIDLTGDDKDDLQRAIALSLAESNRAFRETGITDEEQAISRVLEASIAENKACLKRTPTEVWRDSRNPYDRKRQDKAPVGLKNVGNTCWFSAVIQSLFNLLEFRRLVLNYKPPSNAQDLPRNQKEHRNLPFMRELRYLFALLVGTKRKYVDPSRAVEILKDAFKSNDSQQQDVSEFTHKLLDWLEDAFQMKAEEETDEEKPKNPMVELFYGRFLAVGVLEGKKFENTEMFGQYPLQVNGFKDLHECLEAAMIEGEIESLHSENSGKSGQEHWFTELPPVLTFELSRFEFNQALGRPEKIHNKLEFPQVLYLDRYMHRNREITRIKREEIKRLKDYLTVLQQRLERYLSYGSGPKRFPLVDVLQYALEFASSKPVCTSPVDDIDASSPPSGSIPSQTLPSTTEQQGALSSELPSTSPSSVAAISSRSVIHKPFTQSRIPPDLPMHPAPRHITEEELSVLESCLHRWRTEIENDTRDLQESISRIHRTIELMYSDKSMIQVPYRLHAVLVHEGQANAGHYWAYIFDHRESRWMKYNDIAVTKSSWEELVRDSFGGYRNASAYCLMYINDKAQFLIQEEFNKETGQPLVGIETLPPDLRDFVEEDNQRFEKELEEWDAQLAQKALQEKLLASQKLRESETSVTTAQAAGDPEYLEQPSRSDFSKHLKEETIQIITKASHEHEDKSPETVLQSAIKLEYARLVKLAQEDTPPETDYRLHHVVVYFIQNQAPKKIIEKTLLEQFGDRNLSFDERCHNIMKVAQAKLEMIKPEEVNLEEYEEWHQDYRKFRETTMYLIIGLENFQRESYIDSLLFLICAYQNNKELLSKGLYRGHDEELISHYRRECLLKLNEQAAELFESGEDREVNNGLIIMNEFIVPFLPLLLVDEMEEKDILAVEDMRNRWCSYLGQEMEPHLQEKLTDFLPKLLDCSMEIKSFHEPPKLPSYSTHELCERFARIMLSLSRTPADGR
Method in brief: as §1

[5] = target: T4, USP28 (UniProt Q96RU2)
T4 sequence (whole entry): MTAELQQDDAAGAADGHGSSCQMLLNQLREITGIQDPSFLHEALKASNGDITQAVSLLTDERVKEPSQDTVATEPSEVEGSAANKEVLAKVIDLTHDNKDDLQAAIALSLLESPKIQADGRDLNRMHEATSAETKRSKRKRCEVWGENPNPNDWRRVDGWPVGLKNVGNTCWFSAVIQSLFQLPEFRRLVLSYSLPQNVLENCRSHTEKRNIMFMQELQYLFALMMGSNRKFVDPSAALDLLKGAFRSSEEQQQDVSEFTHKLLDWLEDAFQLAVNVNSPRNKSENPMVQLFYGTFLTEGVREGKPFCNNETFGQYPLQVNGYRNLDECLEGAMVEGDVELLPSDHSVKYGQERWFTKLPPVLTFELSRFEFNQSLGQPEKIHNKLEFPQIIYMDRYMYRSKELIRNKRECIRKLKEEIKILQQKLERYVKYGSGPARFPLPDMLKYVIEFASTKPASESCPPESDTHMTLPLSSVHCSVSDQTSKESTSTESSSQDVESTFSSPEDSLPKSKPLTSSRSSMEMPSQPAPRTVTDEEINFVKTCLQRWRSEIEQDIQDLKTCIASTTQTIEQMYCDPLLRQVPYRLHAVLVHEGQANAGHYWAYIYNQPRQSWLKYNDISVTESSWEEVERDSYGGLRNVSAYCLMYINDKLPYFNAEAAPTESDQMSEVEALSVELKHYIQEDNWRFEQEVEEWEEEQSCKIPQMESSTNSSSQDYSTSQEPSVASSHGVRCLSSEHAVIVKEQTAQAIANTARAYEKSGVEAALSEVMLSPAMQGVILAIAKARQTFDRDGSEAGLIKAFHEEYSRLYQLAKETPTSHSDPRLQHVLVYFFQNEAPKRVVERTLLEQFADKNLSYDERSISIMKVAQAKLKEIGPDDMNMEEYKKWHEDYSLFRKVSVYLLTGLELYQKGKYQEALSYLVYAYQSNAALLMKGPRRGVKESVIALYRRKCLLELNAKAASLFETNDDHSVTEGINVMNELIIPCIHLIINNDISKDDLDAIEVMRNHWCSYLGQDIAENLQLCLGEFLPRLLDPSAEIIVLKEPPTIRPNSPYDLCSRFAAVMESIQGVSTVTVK
Method in brief: as §1

Chain of USP24 (Q9UPU5 whole entry): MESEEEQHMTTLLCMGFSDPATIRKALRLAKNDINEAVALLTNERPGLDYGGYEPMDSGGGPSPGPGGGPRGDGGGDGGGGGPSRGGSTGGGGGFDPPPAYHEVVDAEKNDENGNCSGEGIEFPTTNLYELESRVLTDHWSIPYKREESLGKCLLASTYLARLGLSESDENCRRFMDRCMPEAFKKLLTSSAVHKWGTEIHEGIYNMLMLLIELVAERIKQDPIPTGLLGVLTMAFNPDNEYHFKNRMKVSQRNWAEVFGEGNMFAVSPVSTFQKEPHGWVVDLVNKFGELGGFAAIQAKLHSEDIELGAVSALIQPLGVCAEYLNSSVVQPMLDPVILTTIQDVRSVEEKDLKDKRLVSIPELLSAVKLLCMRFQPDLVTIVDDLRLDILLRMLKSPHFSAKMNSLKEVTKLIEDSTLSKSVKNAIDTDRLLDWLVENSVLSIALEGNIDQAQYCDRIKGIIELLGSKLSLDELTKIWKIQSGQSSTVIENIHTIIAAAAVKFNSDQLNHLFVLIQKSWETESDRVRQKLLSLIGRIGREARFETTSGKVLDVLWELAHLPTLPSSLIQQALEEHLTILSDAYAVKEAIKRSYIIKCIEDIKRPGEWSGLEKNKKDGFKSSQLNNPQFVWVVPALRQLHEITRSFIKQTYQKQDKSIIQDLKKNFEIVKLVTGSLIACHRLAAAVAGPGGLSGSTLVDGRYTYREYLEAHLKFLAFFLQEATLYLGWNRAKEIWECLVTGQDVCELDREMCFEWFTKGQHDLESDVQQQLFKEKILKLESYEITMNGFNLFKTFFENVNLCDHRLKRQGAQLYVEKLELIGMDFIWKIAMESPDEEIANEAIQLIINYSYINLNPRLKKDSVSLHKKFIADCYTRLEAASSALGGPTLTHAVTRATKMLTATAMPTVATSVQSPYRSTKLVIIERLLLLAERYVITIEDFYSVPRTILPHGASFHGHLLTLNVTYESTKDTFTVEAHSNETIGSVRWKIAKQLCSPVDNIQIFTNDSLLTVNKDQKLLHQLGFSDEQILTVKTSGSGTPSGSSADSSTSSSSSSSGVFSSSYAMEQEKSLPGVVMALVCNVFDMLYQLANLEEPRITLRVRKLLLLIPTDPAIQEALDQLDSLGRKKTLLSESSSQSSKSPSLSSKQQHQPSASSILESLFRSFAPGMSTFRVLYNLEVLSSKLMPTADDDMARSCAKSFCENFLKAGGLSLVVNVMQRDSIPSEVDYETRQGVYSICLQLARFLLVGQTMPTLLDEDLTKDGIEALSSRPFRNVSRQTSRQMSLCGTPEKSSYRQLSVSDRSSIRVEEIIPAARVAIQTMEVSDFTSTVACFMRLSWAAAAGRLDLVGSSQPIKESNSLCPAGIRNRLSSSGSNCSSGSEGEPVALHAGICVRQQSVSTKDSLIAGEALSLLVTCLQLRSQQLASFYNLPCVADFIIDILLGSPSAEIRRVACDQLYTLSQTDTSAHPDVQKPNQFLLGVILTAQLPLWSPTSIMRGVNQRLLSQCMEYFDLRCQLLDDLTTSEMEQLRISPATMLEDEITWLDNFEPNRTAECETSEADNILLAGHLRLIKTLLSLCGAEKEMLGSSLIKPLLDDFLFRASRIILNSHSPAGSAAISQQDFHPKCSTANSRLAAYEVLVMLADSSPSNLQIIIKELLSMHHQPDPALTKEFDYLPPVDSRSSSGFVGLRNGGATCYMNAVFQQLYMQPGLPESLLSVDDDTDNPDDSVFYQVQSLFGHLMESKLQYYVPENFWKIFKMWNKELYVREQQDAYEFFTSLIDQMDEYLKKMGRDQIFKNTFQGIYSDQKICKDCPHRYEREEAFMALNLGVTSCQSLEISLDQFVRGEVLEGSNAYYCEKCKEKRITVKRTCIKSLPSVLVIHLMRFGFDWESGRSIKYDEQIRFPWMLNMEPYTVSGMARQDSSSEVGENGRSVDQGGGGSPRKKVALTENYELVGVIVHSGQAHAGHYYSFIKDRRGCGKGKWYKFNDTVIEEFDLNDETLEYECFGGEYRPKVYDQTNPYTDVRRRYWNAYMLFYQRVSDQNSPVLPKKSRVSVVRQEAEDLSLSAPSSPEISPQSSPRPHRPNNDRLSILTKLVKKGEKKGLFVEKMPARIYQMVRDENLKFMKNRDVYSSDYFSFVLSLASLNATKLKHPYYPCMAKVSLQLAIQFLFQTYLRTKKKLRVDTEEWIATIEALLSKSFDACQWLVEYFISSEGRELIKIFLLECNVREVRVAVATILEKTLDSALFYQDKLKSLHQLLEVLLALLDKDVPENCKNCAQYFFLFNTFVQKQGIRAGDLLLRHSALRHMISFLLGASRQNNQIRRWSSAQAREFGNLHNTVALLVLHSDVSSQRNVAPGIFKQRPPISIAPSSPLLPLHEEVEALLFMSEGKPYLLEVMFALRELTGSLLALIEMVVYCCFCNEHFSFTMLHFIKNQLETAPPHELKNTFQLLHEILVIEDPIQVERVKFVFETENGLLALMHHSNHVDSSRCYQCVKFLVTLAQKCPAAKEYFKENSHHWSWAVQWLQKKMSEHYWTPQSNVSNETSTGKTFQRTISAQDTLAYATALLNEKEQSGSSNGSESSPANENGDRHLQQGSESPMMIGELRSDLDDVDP

Which results are given for `O=C(CCl)Nc1ccc(N2CCCC2=O)cc1`?
log2 ratio of Biotin-Ahx-Ub-VS probe labelling [1]: -0.0288; log2 ratio of Biotin-Ahx-Ub-VS probe labelling [2]: 0.36; log2 ratio of Biotin-Ahx-Ub-VS probe labelling [3]: -0.284; log2 ratio of Biotin-Ahx-Ub-VS probe labelling [4]: -1.8 (active); log2 ratio of Biotin-Ahx-Ub-VS probe labelling [5]: -1.25 (active)
